Assay results reported in PubChem BioAssay (NCI).
This is part of a sample that, as a whole, favours compounds with a hit. Of some 83,000 tested, about 20% had one in any assay.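 96-well plates, one dose, 48 hours. Percent growth reported; active if below 10.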 The source made the active and inactive calls.

How the values were obtained:
Experiment in all cases: NCI-60 one-dose screen, 48 h (100 = growth as untreated, 0 = no growth, -100 = all killed)
Settings in all cases: 10 µM unless noted
[1] = tested on: HCT-15 colon
[2] = tested on: HT29 colon
[3] = tested on: SNB-75 CNS
[4] = tested on: SNB-19 CNS
[5] = tested on: U251 CNS
[6] = tested on: PC-3 prostate
[7] = tested on: SK-MEL-5 melanoma
[8] = tested on: UACC-62 melanoma
[9] = tested on: LOX IMVI melanoma
[10] = tested on: SK-MEL-28 melanoma

Measured: growth

COC(=O)CCc1c(/C=C2\N=C(c3ccc[nH]3)C=C2OC)[nH]c(C)c1C(=O)OCc1ccccc1
inactive: [4] 39.3% | [10] 16.8%
active: [1] -1.22% | [2] 9.15% | [3] -17.6% | [5] 3.55% | [6] 6.14% | [7] -52.4% | [8] -29.2% | [9] -52.7%

Cc1cc([N+](=O)[O-])ccc1NC(=O)c1ccc2c(c1)nc(-c1ccccc1)n2C1CCCCC1
inactive: [1] 51.9% | [2] 44.5% | [3] 80.9% | [4] 119% | [5] 91.4% | [6] 77.4% | [7] 62.3% | [8] 95% | [9] 64% | [10] 117%

CCC(=C(c1ccc(OCCN(CC)CC)cc1)c1ccc(OCCN(CC)CC)cc1)c1ccc(Cl)cc1
active: [1] -81% | [2] -68% | [3] -73.6% | [4] -56.1% | [5] -87.8% | [6] -50.7% | [7] -98.2% | [8] -68.3% | [9] -87% | [10] -86.9%

CNc1nc2ncc(-c3c(C)noc3C)cc2n1Cc1ccccc1
inactive: [1] 51.2% | [2] 31.8% | [4] 59.3% | [5] 61% | [6] 32.2% | [7] 47.9% | [8] 17% | [9] 32.5% | [10] 57.4%
active: [3] 0.561%

CCOc1ccc(N2C(=O)CCSC2=S)cc1
inactive: [1] 101% | [2] 106% | [3] 90.5% | [4] 94.7% | [5] 102% | [6] 93.3% | [7] 98.9% | [8] 91.9% | [9] 96.5% | [10] 108%

C1=C2CCCC3=Cc4ccccc4OC23Oc2ccccc21
active: [2] 5.93%
inactive: [1] 20.1% | [3] 23% | [4] 27.4% | [5] 26.5% | [6] 34.7% | [7] 20% | [8] 14.5% | [9] 23% | [10] 54.2%

Cc1cc(C)n(C(=O)CSc2nc3sc4c(c3c(=O)n2-c2ccccc2)CCCCC4)n1
inactive: [1] 103% | [2] 105% | [3] 89.6% | [4] 95.4% | [5] 97.4% | [6] 99% | [7] 93% | [8] 95.6% | [9] 98.9% | [10] 110%

CCOC(=O)c1ccc2c(c1)c1c(C)c3cnccc3c(C)c1n2C
active: [1] -64.9% | [2] -44.6% | [3] -45% | [4] -15% | [5] -45.1% | [6] -21.7% | [7] -99% | [8] -77.3% | [9] -62.2% | [10] -97.7%

COc1ccc(CNc2c3ccccc3nc3ccccc23)cc1OC
inactive: [1] 10.3% | [3] 24.8% | [4] 21.8% | [5] 23.2% | [6] 22% | [7] 17.5% | [8] 26.8% | [10] 35.2%
active: [2] 4.44% | [9] -3.83%

COc1ccc(Cn2cc3c(c2)-c2oncc2CC3)cc1
inactive: [1] 54.8% | [3] 50.6% | [4] 71.8% | [5] 42.8% | [6] 82.3% | [7] 49.7% | [8] 38.6% | [9] 59% | [10] 69.9%
active: [2] 9.48%

O=c1ccc2c(ccc3ncccc32)o1
inactive: [1] 108% | [2] 99.9% | [3] 105% | [4] 118% | [5] 109% | [6] 94.3% | [7] 95% | [8] 112% | [9] 102% | [10] 113%

COc1cc(C2=Nc3c(N)nc(N)nc3NC(c3cccc(Nc4ccnc5cc(C(F)(F)F)ccc45)c3)C2)cc(OC)c1OC (stereo not given)
inactive: [1] 58% | [2] 45.5% | [3] 68.9% | [4] 78.2% | [5] 61% | [6] 58.5% | [7] 64.1% | [8] 87.2% | [9] 66% | [10] 101%

Nc1ncc(-c2ccc3ncnc(N4CCc5cc(F)c(Cl)cc54)c3c2)cn1
active: [3] -6.4%
inactive: [1] 44.2% | [2] 41.8% | [4] 59.6% | [5] 54.8% | [6] 28.3% | [7] 59.9% | [8] 23.8% | [9] 37.6% | [10] 65.1%

Cc1ccc(-c2nc(C#N)c(S(=O)(=O)n3nc(C)cc3N)o2)cc1
inactive: [1] 49.2% | [2] 50.1% | [3] 97.6% | [4] 97.5% | [5] 95.4% | [6] 85% | [7] 90% | [8] 96.1% | [9] 56.4% | [10] 93.8%

O=C1OCC2=C1C(c1cccc(F)c1)c1cc3c(cc1N2CCO)CCC3 (stereo not given)
inactive: [3] 29.6% | [4] 23.9% | [5] 14.3% | [6] 24.2% | [8] 42% | [9] 16.2% | [10] 54.7%
active: [1] 7.86% | [2] 5% | [7] -1.4%

CCOC(=O)C1=CCC(n2cc(F)c(=O)[nH]c2=O)O1 (stereo not given)
inactive: [1] 104% | [2] 105% | [3] 121% | [4] 108% | [5] 95.6% | [6] 102% | [7] 104% | [8] 108% | [9] 94.7% | [10] 114%

CCCn1cnc2c(c1=N)C(c1ccc(Cl)cc1)c1sc3c(F)cccc3c1O2 (stereo not given)
inactive: [1] 40.9% | [2] 20.8% | [3] 90.2% | [4] 87.5% | [5] 59.8% | [6] 65.8% | [7] 63.7% | [8] 85.4% | [9] 82.3% | [10] 80.1%

CN(C)c1ccc(/C=C/C2=[N+](C)c3ccccc3C2(C)C)cc1
inactive: [1] 39.5% | [2] 12.5% | [3] 36.3% | [4] 13.2% | [5] 19.2% | [9] 15.2% | [10] 35.4%
active: [6] 4.64% | [7] -4.87% | [8] 9.39%

CCN1C(=O)N(CC)C2C1NN=c1s/c(=C\c3ccccc3)c(=O)n12 (stereo not given)
active: [2] 3.09% | [5] 8.08% | [7] -9.58%
inactive: [1] 11% | [3] 20.8% | [4] 27.1% | [6] 23.9% | [8] 24.3% | [9] 15.9% | [10] 60.6%
